Only some compounds are listed: those with a hit (about 4.2% of all), similar ones and a draw of the others.
hcDAF12 agonist: activators of H. contortus DAF-12 nuclear receptor. actives 1.4% (n = 370,000). activation, % at 6.8 µM. HEK293 hcDAF-12 lit1-tk-luc reporter, luminescence; 0% DMSO, 100% Δ7-dafachronic acid;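 active = activation above the mean of all tested compounds plus 3 SD, cut at about 5.5% in these data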
ssDAF12 agonist: activators of S. stercoralis DAF-12 nuclear receptor; activation, % at 6.8 µM; actives 1% (n = 370,000); HEK293 ssDAF-12/GRIP1 lit1-tk-luc reporter, luminescence; % of 3 µM dafachronic acid response;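 active = activation above the mean over all tested compounds plus 3 SD, cut at about 0.9% in these data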
DAX1 StAR inh: inhibitors of DAX1 repression of SF-1 activated StAR promoter | inhibition, % at 6.8 µM | actives 1.1% (n = 370,000) | HEK293T StAR-luciferase reporter, SF-1/DAX-1 repression relief | AID 652010;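 active = inhibition above the mean over all tested compounds plus 3 SD, cut at about 3.6% in these data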;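 note: higher inhibition means more luminescence from relief of DAX-1 repression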
SMARCA2 act: activators of SMARCA2 function | MG213 cells, MMTV-luciferase reporter, dexamethasone, overnight | activation, % at 9.1 µM | actives 1% (n = 370,000) | AID 652017; in the data active = activation above about 7.8%
hgDAF-12 ag: activates the H. glycines DAF-12 receptor ligand-binding domain; HEK293 GAL4-hgDAF12 UAS-luciferase reporter, agonist luminescence; normalized to butyrate control; actives 1.8% (n = 370,000); activation, % at 6.8 µM;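 active = activation above a cutoff set at the mean of all screened compounds plus 3 SD, cut at about 10% in these data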
hgDAF12 conf: confirmation of H. glycines DAF-12 agonists; shares compounds with hgDAF-12 ag; actives 80% (n = 3,300); activation, % at 6.8 µM; HEK293 GAL4-hgDAF12 luciferase reporter, agonist mode; percent of butyrate response; AID 743050;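 active = mean activation over triplicate wells above the hit cutoff derived from the earlier primary screen, cut at about 11% in these data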
LXRb DAF12 ctr: activates human LXR-beta, counter-screen for DAF-12 agonists; activation, % at 6.8 µM; HEK293 Gal4-LXR luciferase reporter, 24 h; AID 743051; 3,300 tested, under 10 active; shares compounds with hgDAF-12 ag;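 active = mean activation of the triplicate above a set limit carried over from the primary screen, none filed active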
Target sequence (P55055 whole entry, looked up, the tested form may be a part): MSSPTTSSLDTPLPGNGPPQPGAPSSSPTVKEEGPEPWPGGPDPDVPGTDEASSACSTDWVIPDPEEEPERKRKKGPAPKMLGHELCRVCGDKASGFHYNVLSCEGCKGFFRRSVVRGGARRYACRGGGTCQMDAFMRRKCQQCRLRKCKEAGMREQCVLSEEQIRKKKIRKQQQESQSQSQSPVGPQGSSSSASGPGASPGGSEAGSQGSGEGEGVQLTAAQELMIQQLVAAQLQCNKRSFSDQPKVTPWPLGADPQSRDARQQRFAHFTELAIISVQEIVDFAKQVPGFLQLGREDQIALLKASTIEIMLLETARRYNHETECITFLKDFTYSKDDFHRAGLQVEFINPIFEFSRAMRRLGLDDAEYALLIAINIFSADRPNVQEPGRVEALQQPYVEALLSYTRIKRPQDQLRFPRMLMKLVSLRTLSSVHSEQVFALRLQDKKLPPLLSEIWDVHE
Each line names hits and unclear results; the compound was inactive in the other large screens (follow-up assays come after a bar, where shown).

O=c1c2c(nc3cc(-c4ccccc4)[nH]n13)CCC2	hgDAF-12 ag 15.0 | hgDAF12 conf 13.3 | LXRb DAF12 ctr inactive
Cc1ccc(N2CC(NS(=O)(=O)c3cccnc3)CC2=O)cc1C (stereo unspecified)	none
Cc1nc(C)c(-c2csc(Nc3cccc(O)c3)n2)s1	hgDAF-12 ag 22.6 | hgDAF12 conf 13.5 | LXRb DAF12 ctr inactive
COc1ccc(-c2ccc(CN3C(C(C)C)C(=O)N(Cc4cn(CC5CCCCC5)nn4)CCS3(=O)=O)cc2)cc1OC (stereo unspecified)	none
Cc1ccc(CONC(=O)c2ccccc2)cc1	hgDAF-12 ag 15 | hgDAF12 conf 11 | LXRb DAF12 ctr inactive
CCCCOCC1CN(CCCC)S(=O)(=O)c2c(cccc2Sc2ccc(SC)cc2)O1 (stereo unspecified)	none
Cn1c(Cc2cccs2)nnc1SCC(=O)Nc1ccc(OCc2ccccc2)cc1	none
O=c1c2c(nc3cc(-c4ccc(Br)cc4)[nH]n13)CCCC2	ssDAF12 agonist 1.4, DAX1 StAR inh 3.7, hgDAF-12 ag 14.0 | hgDAF12 conf 19.8 | LXRb DAF12 ctr inactive
Cc1ccccc1C(=O)NC1CCN(Cc2nnnn2CCc2ccccc2)CC1	none
C=CCN1C[C@H](COC(=O)CSc2ccccc2)Oc2cccc(F)c2S1(=O)=O	none
COc1ccc(C2C(C(=O)N3CCN(c4ccccc4C)CC3)CC(=O)N2c2ccc(OC)cc2)cc1 (stereo unspecified)	none
Cc1ccccc1-c1nc2cc(N)ccc2o1	hgDAF-12 ag 15 | hgDAF12 conf 13 | LXRb DAF12 ctr inactive
Cc1ccc(NC(CC(=O)c2ccccc2)C(=O)O)cc1Cl (stereo unspecified)	hcDAF12 agonist 5.6, DAX1 StAR inh 4.2, hgDAF-12 ag 16.2 | hgDAF12 conf 27.3 | LXRb DAF12 ctr inactive
Cc1cc2ccccn2c1C(=S)NC(=O)c1ccccc1	none
CCN(CC)c1ccc2cc(C(=O)Nc3ccccn3)c(=O)oc2c1	hgDAF-12 ag 14 | hgDAF12 conf 18 | LXRb DAF12 ctr inactive
CCc1nc2c(OCCOC)cccn2c1N(C)C(=O)c1ccco1	none
O=C(C1CCCN1S(=O)(=O)c1ccc([N+](=O)[O-])cc1)N1CCc2ccccc2C1 (stereo unspecified)	none
O=C(Nc1ccccc1)O/N=C(\c1ccccc1)c1ccccn1	hgDAF-12 ag 15.8 | hgDAF12 conf inactive | LXRb DAF12 ctr inactive
Clc1ccc2nc(N3CCCCC3)[nH]c2c1	hcDAF12 agonist 5.7, DAX1 StAR inh 4.5, hgDAF-12 ag 19.9 | hgDAF12 conf 17.2 | LXRb DAF12 ctr inactive
O=C(Nc1ccc(Cl)cn1)c1ccc2c(Cl)c3c(nc2c1)CCC3	hgDAF-12 ag 15 | hgDAF12 conf inactive | LXRb DAF12 ctr inactive
C=CCCC1CN(Cc2ccc(OC)cc2)S(=O)(=O)c2c(Oc3ccc(C)cc3)cccc2O1 (stereo unspecified)	none
COc1ccc(NC(=O)CSC2CCCCC2)cc1	hgDAF-12 ag 23 | hgDAF12 conf 15 | LXRb DAF12 ctr inactive
Cc1ccc(NC(=O)c2cc(-c3cccc(O)c3)on2)cc1C	ssDAF12 agonist 1.0, hgDAF-12 ag 14 | hgDAF12 conf 14 | LXRb DAF12 ctr inactive
Nc1[nH]c(C(=O)c2ccccc2)c(-c2ccc(Cl)cc2)c1C(=O)c1c[nH]c2ccc(Br)cc12	none
CN(C)CCCNC(=S)N(CCCO)Cc1cc2cc3c(cc2[nH]c1=O)OCO3	hgDAF-12 ag 15.7 | hgDAF12 conf inactive | LXRb DAF12 ctr inactive
CC(=O)NC(=S)Nc1ccc(NC(=S)NC(=O)c2cccs2)cc1	none
CCC(C)NC(=O)c1cc(-c2ccccc2O)on1 (stereo unspecified)	hgDAF-12 ag 13.5 | hgDAF12 conf inactive | LXRb DAF12 ctr inactive
CCCCNC(=O)C1c2ccccc2OCC(=O)N1Cc1ccccc1 (stereo unspecified)	none
Cc1cnc(NC(=O)c2ccc(OCC3CCCO3)cc2)s1 (stereo unspecified)	none
C/C(=C\c1ccccc1)C(=O)NCCc1ccccc1	hgDAF-12 ag 19 | hgDAF12 conf 16 | LXRb DAF12 ctr inactive
O=C(NCc1cccs1)c1cc(-c2ccc(O)cc2)on1	hgDAF-12 ag 15 | hgDAF12 conf 18 | LXRb DAF12 ctr inactive
COc1ccc(-c2cc(C(=O)NCc3ccccc3)no2)cc1OC	hgDAF-12 ag 20 | hgDAF12 conf inactive | LXRb DAF12 ctr inactive

Compound activity (PubChem BioAssay)
